Results filed as inconclusive are left out. Active and inactive are the calls of the source. The call rests on the fitted dose curve; in most records, active means well fitted inhibition curve with a large enough effect; inconclusive means small, poorly fitted or top-dose-only effect; inactive means flat fitted curve, though single readings scatter.
Columns and labels:
TAB113 = assay: qHTS profiling for inhibitors of Plasmodium falciparum proliferation (AID 504749); further: potency means the concentration at half of the fitted maximal effect; details: P. falciparum in erythrocytes, SYBR Green DNA, 72 h; series mostly up to 28.7 µM
Method in brief: (§1)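 P. falciparum-infected erythrocytes (0.3% parasitemia, 2.5% hematocrit final) were exposed to compounds for 72 h at 37 C in 5% CO2, then lysed with SYBR Green buffer overnight at room temperature; parasite DNA fluorescence was normalized to artemisinin and DMSO controls.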

TAB165 = assay: as above; details: P. falciparum in erythrocytes, SYBR Green DNA, 72 h; series mostly up to 28.7 µM
Method in brief: as §1

W2 = assay: as above; details: P. falciparum in erythrocytes, SYBR Green DNA, 72 h; series mostly up to 28.7 µM
Method in brief: as §1

CRL-7250 = normal cell line; assay: Cytotoxic Profiling of Annotated Libraries Using Quantitative High-Throughput Screening (AID 1296008); details: Five cell lines viability, CellTiter-Glo ATP luminescence, 48-72 h; max response: hits give low values; further: potency means the concentration at half of the fitted maximal effect; on max response: on the % scale 0 is the no-effect control and ±100 the full control effect
Method in brief: (§2)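 Compounds were pin-transferred onto cells and incubated 48 or 72 hr at 37 degree Celsius, 95% humidity. CellTiter-Glo was added, plates sat 10 min at room temperature, then ATP-coupled luminescence was imaged as the viability read-out.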

HEK293 = assay: as above; details: Five cell lines viability, CellTiter-Glo ATP luminescence, 48-72 h; max response: hits give low values
Method in brief: as §2

HaCat [1] = assay: as above; details: Five cell lines viability, CellTiter-Glo ATP luminescence, 48-72 h; max response: hits give low values
Method in brief: as §2

NIH3T3 = assay: as above; details: Five cell lines viability, CellTiter-Glo ATP luminescence, 48-72 h; max response: hits give low values
Method in brief: as §2

KB-3-1 = assay: as above; details: Five cell lines viability, CellTiter-Glo ATP luminescence, 48-72 h; max response: hits give low values
Method in brief: as §2

HACAT [2] = assay: qHTS assay to identify novel small-molecules to repurpose for Merkel cell carcinoma treatment (AID 1296009); details: MCC and control cell lines, CellTiter-Glo viability, 72 h; at 44.8 µM (top of the series) unless noted
Method in brief: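 Cells exposed to NPC (8-point) and MIPE (11-point) compound dilutions for 72 hr at 37 degree celsius; viability read by CellTiter-Glo luminescence, normalized to no-cell and DMSO in-plate controls.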
Further: nearly all actives have a fitted effect of over 60% in size.

Cc1c(-c2ccccc2)oc2c(C(=O)OCCN3CCCCC3)cccc2c1=O
inactive: Potency (TAB113) | Potency (TAB165) | Potency (W2) | max response (CRL-7250) -1.78% | max response (HEK293) -20.2% | max response (HaCat [1]) 3.56% | max response (NIH3T3) 3.38%

NCCNc1cccc2ccccc12
inactive: Potency (TAB165) | max response (CRL-7250) -3.59% | max response (HEK293) -7.17% | max response (HaCat [1]) -24.9% | max response (KB-3-1) -12.5% | max response (NIH3T3) 0.794%

O=C(Oc1cccc2cccnc12)c1ccccc1
inactive: Potency (TAB113) | Potency (TAB165) | max response (CRL-7250) -27.3% | max response (HEK293) -102% | max response (HaCat [1]) -16.2% | max response (KB-3-1) 6.72%

CN1CCN(CCC(=O)N2c3ccccc3Sc3ccc(C(F)(F)F)cc32)CC1
inactive: Potency (TAB113) | outcome (HaCat [1]) | max response (KB-3-1) 5.81% | outcome (HACAT [2])
active: Potency (W2) 4.26 µM | Potency (CRL-7250) 15 µM | Potency (HEK293) 23.7 µM

C/C=C/C=N/NC(=O)c1ccncc1
inactive: Potency (TAB113) | Potency (TAB165) | Potency (W2) | max response (CRL-7250) -0.246% | max response (HEK293) -6.37% | max response (HaCat [1]) 0.247% | max response (NIH3T3) -0.451%

Cc1ccccc1OCC(O)CO (configuration not stated)
inactive: Potency (TAB113) | Potency (TAB165) | Potency (W2) | outcome (CRL-7250) | max response (HEK293) -6.66% | max response (HaCat [1]) 0.0907% | max response (NIH3T3) -27.4%

NCc1ccccc1Sc1ccccc1CO
active: Potency (W2) 4.78 µM
inactive: Potency (TAB113) | max response (CRL-7250) -5.17% | max response (HEK293) -7.72% | max response (HaCat [1]) -3.87% | max response (KB-3-1) 6.51% | outcome (NIH3T3)

COc1cc(O)c(C(=O)c2ccccc2)cc1S(=O)(=O)O
inactive: max response (CRL-7250) 1.74% | max response (HEK293) -6.68% | max response (HaCat [1]) -4.69% | max response (KB-3-1) -4.48% | max response (NIH3T3) 1.08%
active: Potency (W2) 7.57 µM

CCC1NC(=O)c2cc(S(N)(=O)=O)c(Cl)cc2N1 (configuration not stated)
inactive: max response (CRL-7250) -0.729% | max response (HEK293) -0.132% | max response (HaCat [1]) -3.39% | max response (NIH3T3) 3.38%

O=C(O)Cc1csc(-c2ccc(Cl)cc2)n1
inactive: Potency (TAB113) | Potency (TAB165) | Potency (W2) | max response (CRL-7250) -17.8% | max response (HEK293) -0.458% | max response (HaCat [1]) -16.3% | max response (NIH3T3) 1.14%

CC(C)Cn1cnc2c1c(=O)n(C)c(=O)n2C
inactive: Potency (TAB113) | Potency (TAB165) | Potency (W2) | outcome (CRL-7250) | max response (HEK293) -0.637% | max response (HaCat [1]) -0.147% | max response (KB-3-1) -13.7% | max response (NIH3T3) 1.58%

CC(C)(C)NCC(O)COc1cccc2c1C[C@H](O)[C@H](O)C2 (some centres not stated)
inactive: outcome (CRL-7250) | max response (HEK293) -3.77% | outcome (HaCat [1]) | max response (NIH3T3) -4.22% | outcome (HACAT [2])

— PubChem BioAssay (NCATS)
